The text below walks through data of PubChem BioAssay (NCI).

Among the test systems are HCT-15 colon; HT29 colon; SNB-75 CNS; SNB-19 CNS; U251 CNS; PC-3 prostate; SK-MEL-5 melanoma; UACC-62 melanoma; LOX IMVI melanoma; SK-MEL-28 melanoma.
Common to all, as to test: NCI-60 one-dose screen, 48 h (100 = growth as untreated, 0 = no growth, -100 = all killed)
Holding throughout (settings): 10 µM unless noted

Several values for one entry are separate records, joined by “and”; a condition that tells them apart may be missing. Identical values can stand only once. The panel holds about 83,000 compounds, 20% with a hit somewhere; the sample as a whole holds those more often.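 Step 1: grow cells in 96-well plates. Step 2: add test compound at a single concentration. Step 3: incubate 48 h. Step 4: record percent growth.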 A number with no mark means an inactive call. Activity calls are given as the source filed them. Rule for the calls: active = growth percent below 10; inactive = the rest.

`COc1cc(C=O)ccc1Oc1nc(Nc2ccc(F)cc2)nc(N(C)C)n1`: the growth with HCT-15 colon was 88.4% and 18.6%; in the test with HT29 colon, 105% and 69.2%; in the test with SNB-75 CNS it was 47.7% and 58.3%; in the test on SNB-19 CNS, 87.6% and 68.2%; in the test on U251 CNS it was 85% and 36.5%; with PC-3 prostate, 90.3% and 61.7%. For the same molecule, the growth in the test on SK-MEL-5 melanoma was 32.3% and 76.3%; in the test with UACC-62 melanoma it was 63% and 85.7%; in the test with LOX IMVI melanoma it was 54.3%; in the test with SK-MEL-28 melanoma, 99.9% and 84.4%.
Consider `CN1CCN(c2ccc3c4c(cccc24)C(=O)N(c2cccc(-c4nn(-c5ccccc5)cc4-c4nc5ccccc5s4)c2)C3=O)CC1`, for which the growth in the test on HCT-15 colon is 10.2%; in the test on HT29 colon, 45.6%; in the test on SNB-75 CNS, 81.9%; with SNB-19 CNS, 82.9%; with U251 CNS, 67.9%; in the test on PC-3 prostate it was 90.6%. In addition, the growth in the test with SK-MEL-5 melanoma is 90.3%; with UACC-62 melanoma it was 119%; with LOX IMVI melanoma it was 96.6%; with SK-MEL-28 melanoma, 51.6%.
For the molecule `O=C(N/N=C/c1occc1Br)c1[nH]c2ccc(Br)cc2c1-c1ccccc1`, the growth in the test with HCT-15 colon was -78% (active); in the test on HT29 colon, -68.7% (active); in the test on SNB-75 CNS it was -78.2% (active); in the test with SNB-19 CNS it was -97.1% (active); in the test with U251 CNS it was -82.6% (active); in the test on PC-3 prostate, -51.3% (active). Also, the growth was -97.6% (active) in the test with SK-MEL-5 melanoma, -95% (active) with UACC-62 melanoma, -100% (active) in the test with LOX IMVI melanoma and -96.5% (active) in the test with SK-MEL-28 melanoma.
With `COc1cc2cc(C(=O)N3C[C@@H](CCl)c4c3cc(OC(=O)N(CCC(=O)N3CCN(C)CC3)[C@H]3CCSSC3)c3ccccc43)[nH]c2c(OC)c1OC`, the growth in the test with HCT-15 colon is -52.1% (active); with HT29 colon it was -49.4% (active); in the test with SNB-75 CNS, -68.7% (active); with SNB-19 CNS it was -7.02% (active); in the test on U251 CNS, -68% (active); in the test with PC-3 prostate it was -4.51% (active). Further, the growth is -86.3% (active) in the test with SK-MEL-5 melanoma, -91.8% (active) with UACC-62 melanoma, -99.5% (active) with LOX IMVI melanoma and -94.1% (active) in the test on SK-MEL-28 melanoma.
With `COc1ccc(NC(=O)N/N=C/c2c[nH]c3ccccc23)cc1`, the growth in the test on HCT-15 colon is 26.2%; in the test with HT29 colon it was 2.49% (active); in the test on SNB-75 CNS it was 19.6%; with SNB-19 CNS, 47.3%; in the test with U251 CNS it was 28.3%; in the test on PC-3 prostate it was 48.7%. Further, the growth with SK-MEL-5 melanoma is 20.5%; in the test with UACC-62 melanoma it was 25.5%; in the test on LOX IMVI melanoma it was 28%; in the test with SK-MEL-28 melanoma it was 67.9%.
For the molecule `O=C(c1ccc(Cl)cc1)C1[C@H](c2ccccc2Cl)[C@@H](c2ccccc2)NC12C(=O)Nc1ccc(Br)cc12` (stereo not given in full), the growth in the test with HCT-15 colon is -83.8% (active); in the test with HT29 colon, -82.3% (active); with SNB-75 CNS, -28.7% (active); with SNB-19 CNS, -54.6% (active); with U251 CNS, -71.6% (active); in the test on PC-3 prostate, -27.9% (active). Besides, the growth was -95.5% (active) in the test on SK-MEL-5 melanoma, -86.2% (active) in the test on UACC-62 melanoma, -100% (active) in the test on LOX IMVI melanoma and -95.4% (active) in the test with SK-MEL-28 melanoma.
For `COc1ccc2c(c1)C(Sc1ccc(Cl)cc1)c1c(nc(N)c(C#N)c1N)O2` (stereo not given), the growth in the test with HCT-15 colon is 58.9%; in the test on HT29 colon, 75.2%; in the test with SNB-75 CNS, 36.9%; in the test with SNB-19 CNS, 65.1%; in the test on U251 CNS, 51.9%; in the test on PC-3 prostate, 20%. The growth with SK-MEL-5 melanoma is 36.5%; in the test with UACC-62 melanoma it was 64.3%; with LOX IMVI melanoma it was -2.6% (active); in the test with SK-MEL-28 melanoma, 99.8%.
On to `N#Cc1ccc(C(=O)NNC(=O)CSc2nc3sc4c(c3c(=O)n2-c2ccc(Cl)cc2)CCCC4)cc1`, for which the growth with HCT-15 colon was 51.2%; in the test on HT29 colon it was 56%; in the test with SNB-75 CNS it was 86.7%; in the test with SNB-19 CNS, 51.5%; in the test on U251 CNS, 15.9%; in the test with PC-3 prostate, 67%. Moreover, the growth in the test on SK-MEL-5 melanoma is 38.5%; in the test with UACC-62 melanoma, 4.59% (active); in the test on LOX IMVI melanoma, 39.7%; with SK-MEL-28 melanoma, 27.8%.
`OCCn1cc(-c2nc3ccc4[nH]ncc4c3c3c2CCCC3)cn1`: the growth in the test with HCT-15 colon is 26.4%; with HT29 colon, 19.7%; with SNB-75 CNS, 20%; with SNB-19 CNS it was 59.3%; in the test on U251 CNS, 51.2%; in the test with PC-3 prostate, 67.4%. In addition, the growth in the test on SK-MEL-5 melanoma was 22.3%; in the test on UACC-62 melanoma, 27.9%; in the test on LOX IMVI melanoma it was 25.4%; in the test on SK-MEL-28 melanoma it was 59.3%.
As for `CCOc1ccccc1[C@H]1C(C(=O)c2ccc(Cl)cc2)C2(N[C@@H]1c1ccccc1)C(=O)Nc1ccc(Cl)cc12` (stereo not given in full), the growth was 20.3% in the test with HCT-15 colon; 10.7% in the test with HT29 colon; 30.7% with SNB-75 CNS; 37.7% in the test with SNB-19 CNS; 36.3% in the test on U251 CNS; 9.44% (active) with PC-3 prostate. Besides, the growth in the test on SK-MEL-5 melanoma was 6.43% (active); in the test on UACC-62 melanoma, 17.5%; in the test with LOX IMVI melanoma, 13.2%; in the test with SK-MEL-28 melanoma, 41.2%.
As to `C=CC(=O)N1CCN(c2ccc3nc4c(nc3c2C(F)(F)F)C(=O)c2ncccc2C4=O)CC1`, the growth in the test with HCT-15 colon is 1.18% (active); in the test with HT29 colon it was 11.8%; in the test with SNB-75 CNS, 82.3%; in the test with SNB-19 CNS it was 32.3%; in the test on U251 CNS, -17.3% (active); in the test on PC-3 prostate, -4.79% (active). Moreover, the growth is -98.6% (active) in the test on SK-MEL-5 melanoma, -60% (active) in the test on UACC-62 melanoma, -8.11% (active) with LOX IMVI melanoma and 30.5% with SK-MEL-28 melanoma.
For `c1n[nH]cc1-c1nc2ccc3[nH]ncc3c2c2c1CC1(CCOCC1)CC2`, the growth in the test on HCT-15 colon is 39%; in the test on HT29 colon, 25.9%; with SNB-75 CNS, 6.74% (active); in the test on SNB-19 CNS, 37.4%; with U251 CNS, 29.3%; with PC-3 prostate, 47.4%. In addition, the growth was 29% in the test with SK-MEL-5 melanoma, 14% in the test on UACC-62 melanoma, 29.2% with LOX IMVI melanoma and 27.1% in the test on SK-MEL-28 melanoma.
As for `O=C(c1ccc(Cl)cc1)C1[C@H](c2ccccc2Cl)[C@@H](c2ccccc2)NC12C(=O)Nc1ccc(Cl)cc12` (stereo not given in full), the growth in the test on HCT-15 colon is -81% (active); with HT29 colon, -81.6% (active); in the test with SNB-75 CNS, -16.4% (active); in the test on SNB-19 CNS, -28.4% (active); in the test on U251 CNS, -73.3% (active); with PC-3 prostate, -24.8% (active). In addition, the growth is -98.1% (active) with SK-MEL-5 melanoma, -59.9% (active) in the test with UACC-62 melanoma, -100% (active) with LOX IMVI melanoma and -80.1% (active) in the test with SK-MEL-28 melanoma.
